The text below walks through data of PubChem BioAssay (NCATS).

Inconclusive results are not listed. Activity calls are given as the source filed them. Unless noted, how the calls were made is not given here.

Assay [1] is described as follows: qHTS profiling of the MIPE4 collection as inhibitors of Plasmodium falciparum (3D7) proliferation (AID 743344).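 Further: scaled between DMSO vehicle wells and 0.29 µM artemisinin as full inhibition.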 Particulars: P. falciparum 3D7 in erythrocytes, SYBR Green DNA fluorescence, 72 h; at 28.5 µM. The method, boiled down:
(§1)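 Parasite DNA was quantified by SYBR Green I fluorescence (ex 485, em 535 nm) after overnight lysis in saponin/Triton buffer at room temperature. Cultures at 0.3% parasitemia and 2.5% hematocrit were first exposed to compound for 72 h at 37 C; signals were normalised to artemisinin (0.29 uM) and vehicle wells.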
For orientation: In qHTS, concentration-response curves come from the screen itself.

A short description of assay [2]: qHTS profiling of the MIPE4 collection as inhibitors of Plasmodium falciparum (DD2) proliferation (AID 743345). The conditions noted are these: P. falciparum Dd2 in erythrocytes, SYBR Green DNA, 72 h; at 28.5 µM unless noted. The method, boiled down: as §1
Assay [3] is described as follows: qHTS profiling of the MIPE4 collection as inhibitors of Plasmodium falciparum (DD2) proliferation (Rep 2) (AID 743346). The conditions noted are these: P. falciparum Dd2 in erythrocytes, SYBR Green DNA, 72 h; at 28.5 µM. In outline: as §1
Assay [4] can be described thus: qHTS profiling of the MIPE4 collection as inhibitors of Plasmodium falciparum (HB3) proliferation (AID 743347).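 Further: plate controls were DMSO vehicle wells for no effect and artemisinin wells for full effect.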 The conditions noted are these: P. falciparum HB3 in erythrocytes, SYBR Green DNA, 72 h; at 28.5 µM. The method, boiled down: as §1
A short description of assay [5]: High-throughput drug toxicity screening in the BPDCN cell line Gen2.2 (AID 1224824).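 Further: cells exposed to compounds for 48 h before reading.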 Particulars: Gen2.2 BPDCN cells; at 45.8 µM (top of the series). In outline: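 CellTiter-Glo luminescence read after 48 h compound exposure at 37 C defines viability; percent activity set with DMSO as 100% and bortezomib (9.2 uM final) as 0%. 500 exponentially growing cells per well, RPMI plus 10% FBS.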

Assay [6] is described as follows: qHTS assay for cell viability of the p53RE-bla HCT-116 cell line (AID 743292; active means well fitted cell-killing curve with a large enough effect; further: on the % scale 0 is the no-effect control and ±100 the full control effect; nearly all actives have a fitted effect of over 55% in size). The method, boiled down: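 Compound-exposed HCT-116 (p53RE-bla) cells, 4,000 per well, were kept 16 h at 37 C following a 5 h preincubation. Cell number was estimated from total ATP by CellTiter-Glo luminescence read after 30 min at room temperature.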

The compound `CCOC(=O)Nc1ccc(NCc2ccc(F)cc2)cc1N` yielded a parasite growth, % of DMSO control in assay [1] of 12.8%. Moreover, in assay [2], the parasite growth remaining, % of DMSO control (lower = more inhibition) was 13.7%. This compound showed a parasite growth, % of control (lower = inhibition) in assay [3] of 30.4%. The growth, % of control in assay [4] came out at 15.1%. Also, in assay [5], the cell viability, % of control (lower = more cytotoxic) was 120%.

For the compound `CC(=O)O[C@@]12CO[C@H]1C[C@H](O)[C@@]1(C)C(=O)[C@H](O)C3=C(C)[C@@H](O)C[C@@](O)([C@@H](OC(=O)c4ccccc4)[C@@H]21)C3(C)C`, the parasite growth, % of DMSO control in assay [1] was 60.1%. Also, in assay [2], the parasite growth remaining, % of DMSO control (lower = more inhibition) was found to be 94.5%. In assay [3], the parasite growth, % of control (lower = inhibition) is 42.4%. The growth, % of control in assay [4] is 34.8%. Further, the cell viability, % of control (lower = more cytotoxic) in assay [5] was found to be 42%.

Regarding `CC(N[C@H]1C[C@H]1c1ccccc1)c1ccc2c(c1)OCCO2` (stereo not given in full), in assay [1], the parasite growth, % of DMSO control is 90.6%. Moreover, the parasite growth remaining, % of DMSO control (lower = more inhibition) in assay [2] came to 74.9%. In assay [3], this compound gave a parasite growth, % of control (lower = inhibition) of 64.1%. The same compound had a growth, % of control in assay [4] of 60.1%. The cell viability, % of control (lower = more cytotoxic) in assay [5] turned out to be 154%.

Consider `CN(C)NC(=O)CCC(=O)O`, for which the Potency result in assay [6] is “inactive”. The same compound returned a parasite growth, % of DMSO control in assay [1] of 91.1%. In assay [2], the parasite growth remaining, % of DMSO control (lower = more inhibition) stood at 101%. In assay [4], this compound displayed a growth, % of control of 106%. Besides, in assay [5], the cell viability, % of control (lower = more cytotoxic) was found to be 121%.

For the compound `Cc1c(N)nc([C@H](CC(N)=O)NC[C@@H](N)C(N)=O)nc1C(=O)N[C@H](C(=O)N[C@@H](C)[C@H](O)[C@@H](C)C(=O)N[C@@H](C(=O)NCCc1nc(-c2nc(C(=O)NCCC[S+](C)C)cs2)cs1)[C@@H](C)O)C(O[C@H]1O[C@H](CO)[C@H](O)[C@@H](O)[C@@H]1O[C@H]1O[C@H](CO)[C@@H](O)[C@H](OC(N)=O)[C@H]1O)c1cnc[nH]1` (stereo not given in full), in assay [1], the parasite growth, % of DMSO control came out at 11%. Further, the parasite growth remaining, % of DMSO control (lower = more inhibition) in assay [2] was found to be 9.76%. Also, the parasite growth, % of control (lower = inhibition) in assay [3] came out at 15.5%. Also, the growth, % of control in assay [4] stood at 68.4%. Also, in assay [5], the cell viability, % of control (lower = more cytotoxic) came out at 132%.
